Experimental data: PubChem BioAssay AID485367 (National Center for Advancing Translational Sciences (NCATS), 2010)
The whole screen tested about 330,000 compounds, of which about 560 (0.17%) were called active. Entries that show only a call come without a potency. Inconclusive results (about 1%) are left out. Calls come from the whole dose curve; as a rule, active = well fitted inhibition curve with a large enough effect; inconclusive = small, poorly fitted or top-dose-only effect, or effect the other way; inactive = flat fitted curve, though single readings scatter. The full list was thinned out, with actives kept by preference.

Target: ATP-dependent 6-phosphofructokinase (Trypanosoma brucei brucei) (UniProt O15648)
Sequence (O15648 whole entry, looked up): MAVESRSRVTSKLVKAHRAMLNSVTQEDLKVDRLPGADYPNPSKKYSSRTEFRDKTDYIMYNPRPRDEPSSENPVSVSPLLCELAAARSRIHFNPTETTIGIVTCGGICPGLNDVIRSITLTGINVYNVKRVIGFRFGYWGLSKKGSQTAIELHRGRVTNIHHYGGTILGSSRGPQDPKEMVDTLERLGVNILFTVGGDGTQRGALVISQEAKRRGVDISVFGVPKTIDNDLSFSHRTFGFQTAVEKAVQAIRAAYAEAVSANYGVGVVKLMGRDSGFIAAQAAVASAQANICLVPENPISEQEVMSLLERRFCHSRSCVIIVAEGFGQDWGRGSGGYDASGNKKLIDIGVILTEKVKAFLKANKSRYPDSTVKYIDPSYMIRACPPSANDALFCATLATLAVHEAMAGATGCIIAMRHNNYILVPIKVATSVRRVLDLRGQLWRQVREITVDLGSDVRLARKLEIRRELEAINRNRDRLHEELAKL
Assay: qHTS Assay to Find Inhibitors of T. brucei phosphofructokinase; note: nearly all actives have a fitted effect of over 60% in size
Details: T. brucei PFK, ADP-Glo luminescence; series mostly up to 57.5 µM
From the text: NIH Molecular Libraries Probe Production Network [MLPCN] NIH Chemical Genomics Center [NCGC] Grant: 1 R03 MH092153-01 PI Name: Malcolm Walkinshaw, University of Edinburgh NCGC Assay Overview: Various species of the protozoan family Trypanosomatidae are responsible for a range of serious human diseases in tropical and subtropical areas of the world. […] Many of the disorders caused by trypanosomatids are fatal if left untreated, but most currently used drugs are inefficient and toxic. […] Oxidative metabolism involving the mitochondrial tricarboxylic acid cycle and oxidative phosphorylation are repressed in these parasites, and recent RNA interference (RNAi) experiments have shown that even partial depletion of certain individual glycolytic enzymes can lead to the death of cultured parasites. One such glycolytic enzyme, phosphofructokinase (PFK), catalyzes the formation of fructose-1,6-bisphosphate (F1,6BP) and ADP from fructose-6-phosphate (F6P) and ATP, and in many metabolic circumstances makes an important contribution to the control of flux through the glycolytic pathway. As a specific glycolytic target, PFK is particularly attractive as it catalyzes the first irreversible step in glycolysis, and structural and kinetic studies have shown very substantial and essential differences from corresponding host enzymes, allowing for the discovery of parasite-selective inhibitors. The goal of this screen is to find small-molecule inhibitors of T. brucei PFK using a biochemical assay that measures PFK activity as a function of ADP production. A luminescence-based assay for T. brucei PFK activity has been developed which uses luciferase to detect production of ADP. Traditional luciferase-based nucleotide detection reagents rely on ATP production as a direct substrate for the luciferase reaction; however, PFK catalyzes the transfer of a phosphate from ATP to F6P, resulting in the net depletion of ATP. To directly measure the ADP product of the PFK reaction, we used the ADP-Glo detection kit (Promega), which utilizes two separate reactions to 1) deplete all remaining uncatalyzed ATP and 2) convert all remaining ADP to ATP, which is then detected through a traditional luciferase-coupled reaction. Compounds were screened as a concentration-titration series that ranged from 57 uM to 0.7 nM.
NCGC Assay Protocol Summary: NCGC Assay Protocol Summary: Substrate buffer was dispensed into white, solid 1536-well plates at 3uL/well in 0.1M triethanolamine (TEA) buffer, pH 8.0, containing final concentrations of 5 mM MgCl2, 0.01% Tween20, 0.5 mM fructose-6-phosphate (F6P) and 0.1mM ATP. Then, 23 nL of compounds or DMSO were delivered to each well using a pin tool. One uL T. brucei PFK (0.1M TEA, 0.01% Tween20, 0.1% bovine serum albumin (BSA) and 1.25nM PFK, final concentrations) was then dispensed, and plates were incubated at room temperature for 45 min. The luminescent detection reagent, ADP-Glo (Promega), was then added in two steps: the first reagent, ADP-Glo (which converts remaining uncatalyzed ATP), was added at 2.5uL/well and incubated for ten minutes at room temperature, and the second component, Kinase Detection reagent (which converts ADP to ATP as a substrate for luciferase-based luminescence), was added immediately after at 5uL/well, followed by one final ten minute room temperature incubation. The plates were measured on a ViewLux plate reader for luminescent signal using a clear filter with a one second exposure. The %Activity was determined from the corrected luminescence values. As no specific T. brucei PFK inhibitors have been identified in the literature, 1x (1.25nM) and 0x PFK enzyme controls (untreated) were included to normalize %Activity of identified inhibitors; 0x enzyme values corresponded to 100%Activity (full inhibition), while 1x PFK enzyme values were used to normalize 0%Activity (no inhibition). Concentration-response curves were fitted to the signals arising from the resulting luminescence. […]
Potency is the fitted concentration of half-maximal effect.

SMILES | Potency
CC(Cc1cccs1)NCc1ccc(Cl)cc1 (stereo not given) | inactive
COc1ccc(CCn2c(O)c(C=NCCCn3ccnc3)c(=O)[nH]c2=O)cc1OC | inactive
O=C(Cc1ccc([N+](=O)[O-])cc1)N/N=C/c1ccco1 | 19 µM (active)
CCOP(=S)(OCC)C(O)CCCCCn1c(=O)c(F)cn(C2CCCO2)c1=O (stereo not given) | inactive
CCCCCCN=C(CC)c1c(O)n(CCCC)c(=O)[nH]c1=O | inactive
O=C1/C(=C\c2ccc3c(c2)OCO3)N2CCC1CC2 | inactive
OC(Cn1c2ccccc2c2ccccc21)C[n+]1ccccc1 (stereo not given) | inactive
Cn1nnnc1NCc1ccc(Cl)c(Cl)c1 | 10.7 µM (active)
Cc1ccc(-n2c(-c3ccc([N+](=O)[O-])cc3)nc3ccccc3c2=O)cc1 | inactive
CCOC(=O)C1SC2(C(F)(F)C(F)F)CC1(O)c1c(c(OC)c3occc3c1OC)O2 (stereo not given) | inactive
